# Sampled rows, rich in hits. Any-hit rate of the full collection: about 17%.
# TDP1 block = inhibitors of human tyrosyl-DNA phosphodiesterase TDP1. recombinant TDP1, AlphaScreen DNA substrate cleavage. Potency, µM (doses to about 130 µM), for inactives: at the top dose activity change, negative = inhibition, usual class: inhibitors. AID 485290. 0.28% of 350,000 active. Q9NUW8; further: on the % scale 0 is the no-effect control and ±100 the full control effect; nearly all actives have a fitted effect of over 40% in size
#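 Tdp1 1 nM final; 15 min RT w/ cpd; substrate 15 nM, 5 min; beads 10 ug/ml, 10 min; AlphaScreen read. Neg ctrl: no enzyme.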
# DT40 TDP1 CPT = DT40-hTDP1 cell growth loss with CPT | chicken DT40 Tdp1-/-;hTDP1 cells + 20 nM CPT, ATP luminescence, 48 h | Potency, µM (titrated, usually from 46.2 µM), inactives show at the highest dose activity change, negative = growth inhibition, hits mostly inhibitors | 12% of 420,000 active; further: on the % scale 0 is the no-effect control and ±100 the full control effect; nearly all actives have a fitted effect of over 55% in size
#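 Chicken DT40 Tdp1-/- cells complemented with human TDP1, 400 cells/well, exposed to compounds plus 20 nM camptothecin for at least 48 h at 37 C; viability read as ATP content by CellTiter-Glo luminescence.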
# ClpP mod = qHTS Assay for Activators of ClpP | purified B. subtilis ClpP, FRET peptide cleavage, 20 min | Potency, µM (doses to about 57.5 µM), for inactives: top-dose activity change, negative = active | 1.9% of 340,000 active | AID 651965, 2013; active means well fitted falling curve with a large enough effect; inconclusive means small, poorly fitted or top-dose-only effect; inactive means no such curve, though single readings can be large or run the other way; further: the source files actives as falling curves though it sought activators and does not explain the sign; nearly all actives have a fitted effect of over 65% in size
# Target sequence (P80244 whole entry, looked up): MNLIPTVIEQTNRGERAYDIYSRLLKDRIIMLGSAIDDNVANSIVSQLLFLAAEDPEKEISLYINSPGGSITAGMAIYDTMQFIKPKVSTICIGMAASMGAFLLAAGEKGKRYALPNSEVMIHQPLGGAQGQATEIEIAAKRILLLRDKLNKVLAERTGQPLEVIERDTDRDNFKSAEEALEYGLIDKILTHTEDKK
#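 ClpP 10 microg/mL final, pH 8 Tris/KCl buffer with BSA, glycerol, Tween-20; compound pinned in; FRET-FV substrate; RT 20 min; Ex320/Em430; ΔFRET vs ADEP 5.8 microM, DMSO, no enzyme.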
# TDP1 cell noCPT = qHTS for Inhibitors of human tyrosyl-DNA phosphodiesterase 1 (TDP1): qHTS in cells in absence of CPT | DT40 Tdp1-/- hTDP1 cells, no CPT, ATP luminescence, 48 h | Potency, µM (titrated, usually from 46.2 µM), inactives show at the top dose activity change, negative = growth inhibition, hits mostly inhibitors | 15% of 420,000 active | AID 686978, 2013; further: on the % scale 0 is the no-effect control and ±100 the full control effect; nearly all actives have a fitted effect of over 55% in size
#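 Readout: luminescence from CellTiter-Glo after 30 min in the dark at RT. Cells: DT40 Tdp1-/- with stable hTDP1, 400/well. Exposure: compounds alone, ≥48 hr, 37 °C.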
# The depositor's hits bear a star; ? = inconclusive; . = no result given; ! = a repeat was not active; [ ] = remark or other dose. Unless noted, the call rests on the fitted dose curve; in most records, active means well fitted curve in the direction sought with a large enough effect; inconclusive means small, poorly fitted or top-dose-only effect, or another doubt; inactive means no such curve, though single readings can be large; an effect the other way counts as inactive or inconclusive. Potency means the concentration at half of the fitted maximal effect.
SMILES,TDP1 block,DT40 TDP1 CPT,ClpP mod,TDP1 cell noCPT
COc1ccccc1NC(=O)c1ccc2ccccc2c1,-11%,.,.,.
CCN(CC(=O)Nc1ccc(C(=O)Nc2ccc(OC)cc2)cc1)Cc1nc2ccccc2c(=O)[nH]1,4%,?,12%,23µM*
COc1ccc(NC(=O)C(=O)NCCC2CCCCN2S(=O)(=O)c2ccccc2)cc1 (configuration not stated),0%,4.1µM*,-3%,2.9µM*
CC(C)NC(=S)N/N=C/c1c[nH]c2ccccc12,6%,4.6µM*,2%,3.7µM*
Cc1ccccc1NC(=O)NC1(C(=O)N2CCC(O)CC2)CCCCC1,13%[0.0935 µM],-19%,.,-10%
CCC(CC)C(=O)N(CCc1ccc(OC)cc1)Cc1nc2ccccc2c(=O)[nH]1,8%,23µM*,-7%,21µM*
O=C(CSc1ccc(Cl)cc1)N1CCN(c2ccc([N+](=O)[O-])cc2Cl)CC1,2%,?,0%,18µM*
N/C(=N\c1nc2ccccc2o1)NC(=O)c1ccc(F)cc1,6%,13µM*,-2%,13µM*
COCC(C)n1c(SCC(=O)Nc2sccc2C(N)=O)nc2ccccc2c1=O (configuration not stated),1%,21µM*,0%,7.3µM*
CCOc1ccc(CCN2C(=O)C(=O)N([C@@H](CC(C)C)CN3CCC[C@H]3CN3C(=O)C(=O)NC[C@@H]3Cc3ccccc3)C[C@@H]2Cc2ccccc2)cc1,.,16µM*,-2%,16µM*
CCCN(Cc1cc2ccc(C)cc2[nH]c1=O)S(=O)(=O)c1ccccc1,3%,-23%,-16%,?
Cc1cc(C)n(Cc2ccc(C(=O)O)cc2)n1,3%,2%,-1%,-8%
O=C(CN1CCN(C(c2ccccc2)c2ccccc2)CC1)NCc1ccccc1,4%,5%,.,?
Cc1ccc2sc(N(CCCN(C)C)C(=O)c3nc4ccccc4s3)nc2c1C,5%,13µM*,.,6.5µM*
CC(C)(C)c1cc(C(C)(C)C)c2oc(=O)c(-c3nc4ccccc4[nH]3)cc2c1,2%,9.2µM*,?,8.2µM*
CCCN(CC(=O)Nc1ccccc1C)C(=O)c1cn2ccccc2n1,1%,-11%,32µM*,-6%
CCc1ccccc1NC(=O)c1nnn(CC(=O)Nc2cccc(C)c2)c1N,2%,-3%,19%,-12%
Cc1ncccc1C(=O)N1CCCC(CNC(=O)C2(c3ccc(Cl)cc3)CC2)C1 (configuration not stated),0%,-6%,1%,-2%
O=C(Cn1cnc2ccccc21)N/N=C/C(Br)=C/c1ccccc1,1%,6.5µM*,1%,23µM*
Cc1ccc(S(=O)(=O)N(CCCO)CC(O)CON=C2c3ccccc3-c3ccccc32)cc1 (configuration not stated),8%,?,1%,16µM*
O=C1/C(=C/c2ccc3c(c2)OCO3)Oc2cc(OCC(=O)N3CCC[C@H]3C(=O)O)ccc21,.,21µM*,-1%,-2%
CCOC(=O)[C@]12CCCC=C1N(Cc1cccc3ccccc13)C(=O)[C@H](CC(=O)N1CCOCC1)C2,.,?,0%,-30%
Fc1cccc(CN2CCN(c3nc4nonc4nc3NC3CC3)CC2)c1,8%,-26%,0%,23µM*
COc1cc(OC)c(C(=O)OCC(=O)Nc2cccc(S(=O)(=O)NC3=NCCCCC3)c2)cc1OC,.,?,-1%,?
COc1ccc(-c2cc(-c3cccs3)nc3sc(C#N)c(N)c23)cc1,5%,-12%,-5%,?
SMILES,TDP1 block,DT40 TDP1 CPT,ClpP mod,TDP1 cell noCPT
Cc1ccc2ccccc2[n+]1[O-],.,-4%,-1%,-5%
COc1ccccc1NCC(=O)N/N=C/c1cccnc1,9%,-14%,1%,0%
COc1cccc(NC(=O)C(=O)NCCc2csc(-c3ccc(C(F)(F)F)cc3)n2)c1,4%,?,-1%,-28%
CCCOc1ccc(N2C(=O)CC(NCC#N)C2=O)cc1 (configuration not stated),.,4%,0%,-11%
O=C(c1cccc(S(=O)(=O)N2CCOCC2)c1)N(Cc1nnc(-c2ccccc2Cl)o1)C1CC1,1%,?,.,?
COc1ccccc1NC(=O)c1ccc(NC(=O)c2ccco2)cc1,.,?,.,16µM*
CN1CCN(c2ncc3nc(-c4cc(F)cc(F)c4)c(=O)n(C4CC4)c3n2)CC1,.,?,.,-18%
CC1=NN(C(=S)Nc2ccccc2)C(c2ccccc2)C1 (configuration not stated),1%,-3%,-2%,-11%
COc1ccc(OC)c(S(=O)(=O)N2CCN(c3ncccn3)CC2)c1,.,?,-11%,15µM*
O=[N+]([O-])c1ccc(Nc2nc(NCCO)nc(N3CCCC3)n2)cc1,-8%,?,.,21µM*
O=C(O)c1ccc(Nc2c3ccccc3nc3ccccc23)cc1,.,1.3µM*,1%,2.1µM*
COc1ccc(OC)c(N(CC(=O)NCCSCc2ccco2)S(=O)(=O)c2ccccc2)c1,.,?,.,15µM*
O=C(/C=C/c1ccccc1Cl)N(c1ccccn1)C1CCCCC1,3%,?,4%,16µM*
Cc1cc(C(=O)CSc2nc(N)cc(N)n2)c(C)n1-c1cccc(F)c1,7%,?,-4%,?
Cc1ccc(OC(=O)CSc2nnc(-c3ccc4c(c3)OCO4)o2)c(C)c1,9%,3%,-23%,1%
CCN(CC(=O)NCc1ccc(Cl)cc1)S(=O)(=O)c1ccc(F)cc1,.,?,3%,-17%
CC(=O)c1ccc2c(c1)N(CCCN1CCC(CCO)CC1)c1ccccc1S2,13%[21 µM],11µM*!,1%,?
Cc1ccc(C(C(=O)NCc2ccccc2)N(Cc2ccco2)C(=O)c2snc(C(N)=O)c2N)o1 (configuration not stated),10%,?,.,15µM*
COc1ccc(NC(=O)Nc2nnc(N(C)C3CCCCC3)s2)c(OC)c1,6%,?,0%,?
Cc1c(C(=O)N2CCc3ccccc3C2)oc2ccc(S(=O)(=O)N3CCCCCC3)cc12,3%,23µM*,-1%,18µM*
Cc1ccc(Nc2nc(-c3ccc(O)c(O)c3)cs2)nc1,7%,1µM*,.,1.3µM*

# Screens as filed in PubChem.
